Laboratory results as given in PubChem BioAssay.
Active and inactive are the calls of the source.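 The calls were made as follows, unless noted: active = inhibition above 20% together with a positive visual image hit; inconclusive = visual image hit but inhibition not above 20%; inactive = no visual image hit.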

How the values were obtained:
[1] = inhibitors of TNFa-induced NFkB p65 translocation, primary screen, imaging, HUVEC, MLSMR starter and 10KST1 sets (AID 438); details: HUVEC TNFa-induced p65 nuclear translocation; cell count: measured here: nuclei count (cytotoxicity indicator), at 2.08 µM; inhibition: at 2 µM, stronger effect = higher value, 0% TNFa-plus-vehicle, 100% no-TNFa wells;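 also: compound added about 3h40 before a 20 min TNFalpha stimulation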;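 as to inhibition: signal is the nuclear over cytoplasmic p65 intensity ratio per well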
[2] = inhibitors of mutant huntingtin aggregation, primary screen, imaging, exon1htt(103Q)mCFP cells, high-content imaging (AID 483;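 active = visual image review flags a hit and inhibition of aggregation exceeds 20%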;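 also: compound exposure lasted 3 days before fixation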;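 as to nuclei count: percent of the per-plate median nuclei count of sample wells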); details: exon1htt(103Q)mCFP cell line, aggregate imaging, at 2 µM; inhibition of aggregation: stronger effect = higher value; nuclei count: measured here: cell count, toxicity
[3] = inhibitors of E-selectin induction by TNFa, primary screen, imaging, HUVEC, immunofluorescence, MLSMR starter and 10KST1 sets (AID 487;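 active = visually confirmed hit in the image check and inhibition above 20%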;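 as to inhibition: signal is fraction of cell area covered by stained E-selectin grains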;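 as to nuclei count: 100% = median nuclei count of all wells on the same plate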); details: HUVEC TNFalpha-induced E-selectin immunofluorescence imaging, at 2 µM; inhibition: stronger effect = higher value; nuclei count: measured here: cell number, toxicity
[4] = biological target: Voltage-gated potassium channel subunit beta-2 (Rattus norvegicus) (UniProt P62483); experiment: KvBeta enzyme negative modulators, primary screen, biochemical, NADPH fluorescence (AID 622;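 active = fluorescence slope higher than the sample average by over 3 SD, cut at about -0.22 in these data, passing the limit was not always enough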;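 also: slope of raw intensity against log time taken from 70 to 1610 s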); details: recombinant KvBeta, 4-cyanobenzaldehyde reduction, at 10 µM, stronger effect = higher value
Chain of Voltage-gated potassium channel subunit beta-2 (Rattus norvegicus) (P62483 whole entry, looked up): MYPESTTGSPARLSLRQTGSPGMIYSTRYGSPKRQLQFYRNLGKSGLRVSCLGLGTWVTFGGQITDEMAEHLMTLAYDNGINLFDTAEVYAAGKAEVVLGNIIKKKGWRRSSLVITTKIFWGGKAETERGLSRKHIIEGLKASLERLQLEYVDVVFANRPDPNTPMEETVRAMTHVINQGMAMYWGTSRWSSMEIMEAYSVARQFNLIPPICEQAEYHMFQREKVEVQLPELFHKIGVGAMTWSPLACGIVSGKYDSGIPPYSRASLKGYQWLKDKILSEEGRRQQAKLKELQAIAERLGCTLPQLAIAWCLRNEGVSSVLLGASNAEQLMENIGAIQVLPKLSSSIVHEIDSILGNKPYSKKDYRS

[5] = biological target: Voltage-gated potassium channel subunit beta-2 (Rattus norvegicus) (UniProt P62483); experiment: KvBeta positive modulators, primary screen, biochemical, NADPH fluorescence (AID 623;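 active = NADPH fluorescence slope more negative than the mean of all samples by about 3 SD, 99.7% confidence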;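 also: fluorescence intensity change per second fitted from 20 to 320 s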); details: Recombinant KvBeta, NADPH fluorescence decrease slope, 10 min; at 10 µM; stronger effect = lower value
[6] = biological target: Alpha-2C adrenergic receptor (Homo sapiens) (UniProt P18825); experiment: modulators of alpha2C/GIRK thallium flux, primary screen, cell-based, HEK293 alpha2C/GIRK1/2 (AID 624;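 active = fluorescence slope after compound addition differing from the mean of all screened samples at 99.7% confidence, in either direction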;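 also: slope of fluorescence ratio to pre-addition baseline per second over 15 to 24 s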); details: thallium flux BTC fluorescence, at 10 µM, actives lie on both sides
Chain of Alpha-2C adrenergic receptor (Homo sapiens) (P18825 whole entry, looked up): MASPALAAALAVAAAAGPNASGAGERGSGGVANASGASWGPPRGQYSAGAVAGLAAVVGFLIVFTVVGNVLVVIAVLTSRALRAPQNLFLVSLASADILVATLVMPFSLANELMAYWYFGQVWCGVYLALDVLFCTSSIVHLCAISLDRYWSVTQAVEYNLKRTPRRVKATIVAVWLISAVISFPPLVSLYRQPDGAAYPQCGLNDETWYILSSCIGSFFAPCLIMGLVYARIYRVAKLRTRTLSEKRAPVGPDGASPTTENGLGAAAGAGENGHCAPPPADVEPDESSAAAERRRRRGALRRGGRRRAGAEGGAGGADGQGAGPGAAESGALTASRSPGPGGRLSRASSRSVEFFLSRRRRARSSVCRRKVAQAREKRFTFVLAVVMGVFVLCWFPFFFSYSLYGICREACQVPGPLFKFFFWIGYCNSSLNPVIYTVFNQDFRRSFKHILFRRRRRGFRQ

[7] = inhibitors of Sendai virus-induced IRF3 signaling, primary screen, TLR/RLR signaling modifier project, cell-based, Sendai virus stimulus, luciferase, 10K MLSCN set (AID 602276;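 active = inhibition at or above 50% at 10 µM; inactive = inhibition below 50%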;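 also: firefly luciferase from ISG56 promoter only with Renilla not read in this screen; 0% = Sendai virus plus DMSO and 100% = medium plus DMSO without virus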); details: HEK293 RL24 IRF3 luciferase reporter, at 10 µM, stronger effect = higher value
[8] = inhibitors of poly I:C-induced TLR3 signaling, primary screen, cell-based, poly I:C stimulus, luciferase, 10K MLSCN set (AID 602277;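 active = inhibition of the reporter signal at or above 50%; inactive = inhibition below 50%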); details: HEK293-TLR3 RL24 IRF3 luciferase reporter, at 10 µM, stronger effect = higher value

Row | Compound | cell count [1] | inhibition [1] | inhibition of aggregation [2] | nuclei count [2] | inhibition [3] | nuclei count [3] | fluorescence slope [4] | NADPH fluorescence slope [5] | slope [6] | inhibition [7] | inhibition [8]
1 | CC(C)Cc1nc(S(=O)(=O)c2ccc(Cl)cc2)c(N2CCOCC2)o1 | 570 | -12.7% (inactive) | -12.7% (inactive) | 119% | -14.6% (inactive) | 105% | -0.612 (inactive) | -4.1e-05 (inactive) | 0.00543 (inactive) | 13.7% (inactive) | 12.7% (inactive)
2 | O=C(Nc1nccs1)c1ccc(COc2ccccc2Br)o1 | 694 | -14.6% (inactive) | -27.8% (inactive) | 111% | -85.8% (inactive) | 118% | -0.487 (inactive) | -5.4e-05 (inactive) | 0.00542 (inactive) | 21.2% (inactive) | -63.2% (inactive)
3 | CSc1ccccc1N=CC1=C(O)CC(C)(C)CC1=O | 483 | 7.1% (inactive) | 2.4% (inactive) | 104% | -4.9% (inactive) | 119% | -0.461 (inactive) | -0.000148 (inactive) | 0.00576 (inactive) | 5.59% (inactive) | 17.7% (inactive)
4 | Cc1cc(C(=O)OCCO)c(C#N)c(N)n1 | 299 | 8.5% (inactive) | 9.5% (inactive) | 106% | -31.1% (inactive) | 128% | -0.132 (active) | 1.2e-05 (inactive) | 0.00497 (inactive) | 16.3% (inactive) | 18.4% (inactive)
5 | COc1cccc(-n2c(SCC(=O)Nc3cc(C)on3)nc3c([nH]c4ccccc43)c2=O)c1 | 600 | 8% (inactive) | -10.2% (inactive) | 89.7% | -41% (inactive) | 118% | -0.539 (inactive) | -7.7e-06 (inactive) | 0.00757 (inactive) | 24% (inactive) | 28.7% (inactive)
6 | CCCCOCCCNC(=O)c1ccccc1OCC | 365 | 8.5% (inactive) | 0.7% (inactive) | 111% | 33.7% (inactive) | 116% | -0.317 (inactive) | -6.3e-05 (inactive) | 0.00615 (inactive) | 11.1% (inactive) | 7.39% (inactive)
7 | Cc1cccc(C(OC(=O)c2ccco2)C(=O)NCc2ccccc2)n1 (configuration not stated) | 724 | -15.3% (inactive) | -7.2% (inactive) | 104% | -79.6% (inactive) | 106% | -0.478 (inactive) | -1.3e-05 (inactive) | 0.00475 (inactive) | -5.03% (inactive) | 21.1% (inactive)
8 | Cc1cc(NC(=O)c2ccccc2)ncc1NC(=O)c1ccco1 | 427 | 12.5% (inactive) | 11.4% (inactive) | 100% |  | 147% | -0.603 (inactive) | 2.5e-05 (inactive) | 0.00711 (inactive) | 7.79% (inactive) | -25.3% (inactive)
9 | CCOC(=O)C(CC)Sc1nc2c(c(=O)[nH]c(=O)n2C)n1C/C=C(/C)Cl (configuration not stated) | 775 | -12.9% (inactive) | 18% (inactive) | 96.3% | 18.5% (inactive) | 106% | -0.601 (inactive) | -6.7e-05 (inactive) | 0.00361 (inactive) | 14.5% (inactive) | 19.1% (inactive)
10 | COc1ccc2nc(NC(=O)C3CCCN(S(=O)(=O)c4cccc5nsnc45)C3)sc2c1 (configuration not stated) | 607 | -3.9% (inactive) | -14% (inactive) | 113% | 2% (inactive) | 122% | -0.455 (inactive) | 3.3e-05 (inactive) | 0.00595 (inactive) | -3.68% (inactive) | -37.1% (inactive)
11 | COc1cccc(C2C(C(N)=O)=C(C)Nc3nc(CCCO)nn32)c1OC (configuration not stated) | 480 | 5% (inactive) | 11.5% (inactive) | 102% | -24.5% (inactive) | 94.1% | -0.455 (inactive) | -2.8e-05 (inactive) | 0.00572 (inactive) | -11.2% (inactive) | 7.06% (inactive)
12 | CCN(CC)C(=O)C1CCCN(c2ncnc3c2cnn3-c2ccc(Cl)cc2)C1 (configuration not stated) | 745 | -5.2% (inactive) | 0.8% (inactive) | 103% | -21.1% (inactive) | 109% | -0.543 (inactive) | -1.7e-05 (inactive) | 0.00713 (inactive) | 10.8% (inactive) | 53.6% (active)
13 | Cc1ccc2c(CC(=O)OCc3csc(C)n3)coc2c1 | 367 | 0.2% (inactive) | 7.3% (inactive) | 92.6% |  | 106% | -0.44 (inactive) | 2.3e-05 (inactive) | 0.00641 (inactive) | 6.62% (inactive) | 30% (inactive)
14 | Clc1cccc(Nc2c3c(nc4ncnn24)CCC3)c1 | 416 | 6% (inactive) | -33.4% (inactive) | 36% |  | 145% | -0.63 (inactive) | -2.2e-07 (inactive) | 0.00604 (inactive) | 14.9% (inactive) | 30.2% (inactive)
15 | Cc1cccc(NS(=O)(=O)c2cc(C(=O)OCC(=O)Nc3cc(C)on3)ccc2C)c1 | 427 | 7.9% (inactive) | 3.7% (inactive) | 99.6% |  | 125% | -0.498 (inactive) | -3.2e-05 (inactive) | 0.00536 (inactive) | 25.1% (inactive) | 2.98% (inactive)
16 | Cc1cc(Oc2ccc(Cl)cc2)nc(-c2ccccc2O)n1 | 612 | 11.3% (inactive) | 4.5% (inactive) | 73.2% | -13.1% (inactive) | 101% | -0.517 (inactive) | 3.7e-05 (inactive) | 0.00665 (inactive) | 3.04% (inactive) | -8.94% (inactive)
17 | CCN1CCN(c2ncnc3c2oc2nc(C)c4c(c23)CC(C)(C)OC4)CC1 | 476 | -2.9% (inactive) | 0.7% (inactive) | 102% | -35.5% (inactive) | 116% | -0.472 (inactive) | -2.5e-05 (inactive) | 0.00388 (inactive) | -6.53% (inactive) | 30.5% (inactive)
18 | COc1ccc(-c2[nH]c(-c3cccc(OC)c3)nc2SCC(=O)NCc2ccco2)cc1 | 672 | 10.5% (inactive) | 5.3% (inactive) | 102% | -5.4% (inactive) | 124% | -0.484 (inactive) | -1.7e-05 (inactive) | 0.00547 (inactive) | 10.3% (inactive) | 4.41% (inactive)
19 | N#Cc1c(-c2ccccc2)nc(N2CCCCCC2)[nH]c1=O | 379 | -6.1% (inactive) | 1.9% (inactive) | 102% | -43.6% (inactive) | 116% | -0.41 (inactive) | -1.5e-05 (inactive) | 0.0048 (inactive) | 6.52% (inactive) | 14.7% (inactive)
20 | Cc1onc(-c2ccccc2)c1C(=O)Nc1sc2c(c1C(N)=O)CCC2 | 404 | 4.8% (inactive) | -0.6% (inactive) | 107% |  | 139% | -0.282 (inactive) | -1.9e-05 (inactive) | 0.00375 (inactive) | 8.08% (inactive) | -31.8% (inactive)
21 | CCc1c(C)c2c(C)nn(-c3ccccc3)c2[nH]c1=O | 292 | -0.8% (inactive) | 21.9% (inactive) | 94.5% | -49.1% (inactive) | 123% | -0.409 (inactive) | -0.000123 (inactive) | 0.00678 (inactive) | 6.95% (inactive) | -0.265% (inactive)
22 | Cc1cccc(N2CCN(C(=O)CCn3c(=S)[nH]c4cc5c(cc4c3=O)OCO5)CC2C)c1 (configuration not stated) | 488 | 3% (inactive) | -4.6% (inactive) | 112% | -1.8% (inactive) | 97.2% | -0.614 (inactive) | -2.6e-05 (inactive) | 0.00669 (inactive) | 9.48% (inactive) | 38.2% (inactive)
23 | COC(=O)C1=C(C)C(c2cccs2)NC(=O)N1C (configuration not stated) | 464 | 4.4% (inactive) | -0.4% (inactive) | 102% |  | 137% | -0.618 (inactive) | -2.3e-05 (inactive) | 0.0046 (inactive) | 15.4% (inactive) | 17.5% (inactive)
